Screening results as filed in PubChem.
HP1b chromo inh – blocks HP1-beta chromodomain binding to methylated histone tails; AlphaScreen HP1-beta / biotin-H3K9me3 peptide binding; Potency, µM (series often up to 114 µM), inactives show at the highest dose activity change, negative = inhibition, most hits filed as inhibitors; hit rate 0.56% among 390,000; AID 540317; further: nearly all actives have a fitted effect of over 70% in size
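HP1-beta protein (50 nM final) preincubated 30 min at room temperature with biotinylated H3(1-18)K9me3 peptide (50 nM) in PBS pH 7.4, 0.01% Tween-20, then compound added for 30 min. AlphaScreen streptavidin donor/nickel chelate acceptor beads (10 ug/mL final), 30 min dark, luminescence read.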
L3MBTL1 inh – inhibitors of human L3MBTL1. AlphaScreen L3MBTL1–H3K9me1 peptide binding. Potency, µM (top dose mostly 57.1 µM), inactives show at the top dose activity, negative = inhibition, usual class: inhibitors. hit rate 0.66% among 230,000. Q9Y468; further: on the % scale 0 is the no-effect control and ±100 the full control effect; nearly all actives have a fitted effect of over 60% in size
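First, the protein-peptide complex forms for 30 min at room temperature (L3MBTL1 50 nM, biotinylated H3K9me1 peptide 75 nM). Next, compounds are pin-transferred and incubated 30 min. Finally, AlphaScreen beads are added and read after 30 min.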
BAZ2B block – BAZ2B (human) inhibition; Potency, µM (series often up to 114 µM), inactives show at the highest dose activity change, negative = inhibition, actives largely listed as inhibitors; AlphaScreen BAZ2B-H3K14Ac peptide displacement; hit rate 4.4% among 360,000; AID 504333; further: on the % scale 0 is the no-effect control and ±100 the full control effect; nearly all actives have a fitted effect of over 60% in size
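BAZ2B 50 nM plus b-H3(5-23)K14Ac 50 nM, PBS pH 7.4/0.01% Tween-20, 30 min RT; compound added (max 110 uM), 30 min RT; streptavidin donor/Ni-chelate acceptor beads 10 ug/mL final, 20 min dark; AlphaScreen read.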
Sfp PPTase inh – Sfp phosphopantetheinyl transferase inhibition | Q9F4F7 | Biochemical Sfp PPTase activity, qHTS | Potency, µM, inactives show largest response in the series, negative = inhibition, hits mostly inhibitors | hit rate 3.5% among 310,000;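 further: the enzyme is Sfp with the accession as filed and its product quenches rhodamine fluorescence; 0% = enzyme reaction without inhibitor and -100% = no enzyme wells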
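With Hepes-Na pH 7.6 buffer containing 10 mM MgCl2, Sfp (15 nM) modified BHQ-2-YbbR (12.5 uM) using rhodamine-CoA (5 uM). Two reads 30 minutes apart at 525/598 nm yielded each well's rate.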
G9a block – G9a (human) methyltransferase inhibition; hit rate 8.8% among 350,000; Potency, µM (series often up to 102 µM), for inactives: at the highest dose activity, negative = inhibition, hits mostly inhibitors; G9a H3K9 monomethylation, AlphaScreen, 2 h; further: on the % scale 0 is the no-effect control and ±100 the full control effect; nearly all actives have a fitted effect of over 75% in size
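Using a bead-based AlphaScreen, monomethylated H3K9 product from 2 h room-temperature reactions (G9a 20 nM, peptide 500 nM, SAM 20 uM) was detected with 0.5 ug/mL rabbit anti-H3K9me1 antibody.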
JMJD2A Tudor inh – JMJD2A Tudor domain (human) inhibition | Potency, µM (series often up to 114 µM), for the others: at the highest dose activity change, negative = inhibition, most hits filed as inhibitors | O75164 | hit rate 4.4% among 390,000 | AlphaScreen JMJD2A-Tudor / H3K4me3 peptide binding; further: on the % scale 0 is the no-effect control and ±100 the full control effect; nearly all actives have a fitted effect of over 50% in size
Target sequence (O75164 whole entry, looked up, the tested form may be a part): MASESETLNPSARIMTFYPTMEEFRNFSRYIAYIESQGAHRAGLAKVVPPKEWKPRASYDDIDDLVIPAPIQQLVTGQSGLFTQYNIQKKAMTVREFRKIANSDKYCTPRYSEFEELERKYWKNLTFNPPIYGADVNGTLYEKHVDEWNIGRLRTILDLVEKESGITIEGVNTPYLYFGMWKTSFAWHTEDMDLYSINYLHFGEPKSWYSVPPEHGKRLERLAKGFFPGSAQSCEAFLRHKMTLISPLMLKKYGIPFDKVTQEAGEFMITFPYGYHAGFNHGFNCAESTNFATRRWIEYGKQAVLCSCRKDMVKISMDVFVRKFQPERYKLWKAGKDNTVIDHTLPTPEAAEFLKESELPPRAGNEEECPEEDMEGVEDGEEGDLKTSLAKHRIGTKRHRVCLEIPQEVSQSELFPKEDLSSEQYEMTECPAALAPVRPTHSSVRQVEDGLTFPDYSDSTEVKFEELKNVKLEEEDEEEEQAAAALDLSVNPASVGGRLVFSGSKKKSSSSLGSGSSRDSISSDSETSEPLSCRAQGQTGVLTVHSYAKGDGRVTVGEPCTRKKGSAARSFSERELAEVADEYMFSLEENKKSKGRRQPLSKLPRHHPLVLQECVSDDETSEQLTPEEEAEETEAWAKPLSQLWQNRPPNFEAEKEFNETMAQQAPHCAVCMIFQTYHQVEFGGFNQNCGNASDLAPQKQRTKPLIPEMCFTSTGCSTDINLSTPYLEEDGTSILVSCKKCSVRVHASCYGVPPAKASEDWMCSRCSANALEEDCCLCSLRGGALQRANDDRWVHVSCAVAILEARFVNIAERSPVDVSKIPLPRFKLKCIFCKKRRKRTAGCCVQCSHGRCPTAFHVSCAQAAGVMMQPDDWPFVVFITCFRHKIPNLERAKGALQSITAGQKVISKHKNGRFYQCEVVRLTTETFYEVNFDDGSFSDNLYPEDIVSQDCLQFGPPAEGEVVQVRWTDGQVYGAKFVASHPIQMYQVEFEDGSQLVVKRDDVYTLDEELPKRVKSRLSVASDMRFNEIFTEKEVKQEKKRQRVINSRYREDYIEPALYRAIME
Numbers without * were called inactive; ? = inconclusive; / = no result given; [ ] = dose if it differs, or a comment. Shown are actives, neighbours in structure and some others; about 12% of the full set was active somewhere. The call rests on the fitted dose curve; in most records, active means well fitted curve in the direction sought with a large enough effect; inconclusive means small, poorly fitted or top-dose-only effect, or another doubt; inactive means no such curve, though single readings can be large; an effect the other way counts as inactive or inconclusive. Potency means the concentration at half of the fitted maximal effect.

SMILES	HP1b chromo inh	L3MBTL1 inh	BAZ2B block	Sfp PPTase inh	G9a block	JMJD2A Tudor inh
COc1ccc(OCC(=O)Nc2nc3c(s2)CCCC3)cc1	-4%	/	?	3%	50µM*	?
CC(=O)N1CCc2cc(S(=O)(=O)NCCC(=O)NCCc3ccc(Cl)cc3)ccc21	32%	/	-10%	7%	/	-13%
O=C(NC(=S)Nc1ccc2cn[nH]c2c1)c1ccccc1	18%	6%	-2%	?	45µM*	-8%
CC(C)(C)NC[C@H](O)c1cc(O)cc(O)c1	/	/	/	18%	35%[12.7 µM]	/
O=C(CCc1nc2ccccc2c(=O)[nH]1)OCC(=O)N1CCc2ccccc21	23%	/	-16%	4%	1%	-1%
Cc1ccc(N=C2NC(=O)CS2)c(C)c1	25%	-7%	-2%	-1%	-1%[59 µM]	5%
Cc1ccccc1OCC(=O)Nc1ccc(S(=O)(=O)Nc2ncccn2)cc1	37%	/	1%	/	?	-15%
COc1ccc2nc(SCC(=O)NCc3ccc(OC)c(OC)c3)[nH]c2c1	5%	/	-3%	5%	-8%[59 µM]	89µM*
COc1cc(O)c(C(CC(=O)N2CCCC2)c2ccc(N(C)C)cc2)c(OC)c1 (stereo not drawn)	-13%	/	?	7%	?	?
Cc1ccc(NS(=O)(=O)c2ccc3oc(=O)c4ncn(C)c4c3c2)cc1C	36%	/	0%	/	9%[59 µM]	-2%
COc1ccc2[nH]cc(CCNc3ccnc(-c4ccc(C(=O)N(C)C)cc4)n3)c2c1	/	/	/	5%	-8%[0.501 µM]	/
Cc1nc(-c2cccc(NC(=O)c3cccc(S(=O)(=O)N4CCCC4)c3)c2)cs1	37%	5%	5%	/	10µM*	-11%
Cc1cc(C)c2c(N)c(C(=O)Nc3c(C)n(C)n(-c4ccccc4)c3=O)sc2n1	26%	/	-5%	-6%	/	-12%
COC(=O)C(CSCc1ccccc1)NC(=O)CSc1nc(C)cc(=O)[nH]1 (stereo not drawn)	-2%	/	3%	-10%	0%	50µM*
COc1ccc(C(C)=O)c(OC(=O)c2ccc(OC)c(OC)c2)c1	29%	3%	-3%	6%	14%[12.7 µM]	-5%
COc1ccc(C2=NN(S(=O)(=O)c3ccccc3)C(c3ccccc3)C2)cc1 (stereo not drawn)	23%	3%	-2%	17%	10%	-15%
Cn1c2ccccc2c2nnc(NN)nc21	47%	3%	?	?	/	-33%
COC(=O)c1scc(-c2ccccc2)c1S(=O)(=O)Nc1cccc(C)c1C	59%	/	-1%	/	1%[59 µM]	-23%
O=C(O)[C@H](Cc1ccccc1)NC(=O)N1CCCCCC1	32%	/	7%	10%	12%	5%
O=C(O)CN1C(=O)/C(=C\c2cc(Br)ccc2OCc2ccc(Cl)cc2)SC1=S	11%	/	50µM*	-25%	14µM*	56µM*
CC1(C)CC(=O)C2=C(C1)Nc1ccccc1[S@]2=O	28%	3%	-1%	16%	19%	-6%
CN(/C=C/C(=C/C=[N+](C)c1ccccc1)OCCCS(=O)(=O)[O-])c1ccccc1	2%	?	?	/	?	-25%
COc1ccc2[nH]cc(CCNC(=S)NCCc3ccccc3)c2c1	-2%	-2%	28µM*	26%	45µM*	?
CC(=O)NCCNc1nc(-c2ccc(N(C)C)cc2)nc2ccccc12	/	/	/	-2%	/	/
COc1ccc(/C=C2\Oc3cc(OCC(=O)N4CCC(C(=O)O)CC4)ccc3C2=O)c(OC)c1	31%	6%	-31%	-16%	/	-11%
CCN1/C(=C/c2ccc3cc(C)ccc3[n+]2CC)Sc2ccccc21	?	-5%	45µM*	11µM*	7.9µM*	-43%
